PREPL inh – inhibits the human prolyl oligopeptidase-like enzyme; inhibition, % at 5.96 µM; recombinant PREPL, fluorescence polarization activity-based probe; Q4J6C6; AID 2751; actives 0.68% (n = 320,000); in the data active means inhibition above about 43%
Target sequence (Q4J6C6 whole entry, looked up): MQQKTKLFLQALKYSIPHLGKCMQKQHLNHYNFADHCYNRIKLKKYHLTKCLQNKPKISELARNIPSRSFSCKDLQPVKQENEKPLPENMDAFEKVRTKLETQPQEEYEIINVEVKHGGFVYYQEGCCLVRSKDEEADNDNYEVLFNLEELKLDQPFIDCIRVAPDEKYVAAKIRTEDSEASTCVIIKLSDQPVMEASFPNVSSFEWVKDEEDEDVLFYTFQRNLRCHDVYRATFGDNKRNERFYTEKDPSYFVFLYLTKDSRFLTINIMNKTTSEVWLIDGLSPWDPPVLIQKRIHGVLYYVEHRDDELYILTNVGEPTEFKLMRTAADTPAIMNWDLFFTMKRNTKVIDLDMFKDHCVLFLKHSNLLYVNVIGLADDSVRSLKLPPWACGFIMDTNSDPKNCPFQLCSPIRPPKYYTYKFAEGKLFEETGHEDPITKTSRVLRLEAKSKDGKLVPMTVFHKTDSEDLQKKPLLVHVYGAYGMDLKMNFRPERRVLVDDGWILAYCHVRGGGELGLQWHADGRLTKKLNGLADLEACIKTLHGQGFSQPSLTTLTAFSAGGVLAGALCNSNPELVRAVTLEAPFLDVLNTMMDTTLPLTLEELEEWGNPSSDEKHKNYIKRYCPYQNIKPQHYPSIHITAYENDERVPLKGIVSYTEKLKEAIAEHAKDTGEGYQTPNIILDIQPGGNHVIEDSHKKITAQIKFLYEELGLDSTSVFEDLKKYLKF
UBC13 inh – human UBC13 polyubiquitination inhibition; P61088; UBC13 polyubiquitin chain formation, TR-FRET; inhibition, % at 20 µM; actives 0.47% (n = 330,000); in the data active means inhibition above about 45%, passing the limit was not always enough
ATG4B inh – blocks human ATG4B protease cleavage of LC3 substrate; Q9Y4P1; ATG4B cleavage of LC3-PLA2, NBD-HPC fluorescence, 1 h; inhibition, % at 8.33 µM; actives 0.51% (n = 340,000); in the data active means inhibition above about 40%
MEKK3 PB1 HTS – raises or lowers MEK5 binding to the human MEKK3 PB1 domain. actives 1.4% (n = 290,000). binding response (% of control), % at 10 µM. Q99759. AID 1529. bead-based flow cytometry, Alexa488-MEK5 binding to MEKK3; actives lie on both sides; 0 = blocked by unlabeled MEK5, 100 = vehicle;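 active means binding response more than 3 SD above or below the average of its plate-row segment, actives on both sides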;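 further: Alexa488 bead fluorescence after subtracting the streptavidin-only scavenger bead signal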
MEKK2wt PB1 HTS – raises or lowers MEK5 binding to wildtype human MEKK2 PB1 domain | binding response (% of control), % at 10 µM | AID 1531 | bead flow cytometry, Alexa488-MEK5 binding to MEKK2 WT; actives lie on both sides | actives 1.1% (n = 290,000); in the data active means binding response below about 67% or above about 130%
MEKK2mut PB1 HTS – signal of MEK5 binding to mutant human MEKK2 PB1 domain; bead flow cytometry, Alexa488-MEK5 binding to MEKK2 mutant; percent response, % at 10 µM; actives 0.35% (n = 290,000); AID 1530; in the data active means percent response above about 24%, passing the limit was not always enough
MEKK2wt confirm – raises or lowers MEK5 binding to wildtype human MEKK2, retest. shares compounds with MEKK3 PB1 HTS. bead flow cytometry, Alexa488-MEK5 binding to MEKK2 WT; actives lie on both sides. binding response (% of control), % at 10 µM. actives 2.4% (n = 5,900); in the data active means binding response below about 16% or above about 210%; inactive means in between
MEKK2mut confirm – signal of MEK5 binding to mutant human MEKK2, retest; shares compounds with MEKK3 PB1 HTS; bead flow cytometry, Alexa488-MEK5 binding to MEKK2 mutant; percent response, % at 10 µM; actives 2% (n = 5,900); AID 1893; in the data active means percent response mostly above about 71%, no sharp cut-off; inactive means mostly below about 38%;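 further: higher means compound restores mutant binding toward wildtype level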
MEKK3 confirm – confirmation of inhibitors of MEK5 binding to human MEKK3 | shares compounds with MEKK3 PB1 HTS | bead flow cytometry, Alexa488-MEK5 binding to MEKK3; active compounds read low | binding response (% of control), % at 10 µM | actives 1.8% (n = 5,900) | AID 1894;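 active means binding response below 72% of control, or above a set upper limit, though filed actives all read lower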;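 further: lower values mean stronger disruption of MEK5 binding to MEKK3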
Large screens that a line does not name were inactive (follow-up assays come after a bar, where shown); [ ] = remark or other dose. Most compounds without a hit are left out; they make up all but 3.1% or so of the library.

O=C(Nc1nc(-c2ccccc2)cs1)C1CCCO1 (stereo unspecified)	none
O=C(c1ccco1)N1CCN(C(=O)c2cccn3c(=O)c4c5c(sc4nc23)CCCC5)CC1	none (no result: PREPL inh, UBC13 inh, MEKK3 PB1 HTS, MEKK2wt PB1 HTS, MEKK2mut PB1 HTS)
COc1ccc(OC)c(Cc2nnc(CCC(=O)N3CCN(C4CCCC4)CC3)o2)c1	none
Cc1ccc(C)c(NC(=O)c2nc(-c3ccccc3)n(-c3ccccc3)n2)c1	none
O=C(CCN=C1NS(=O)(=O)c2ccccc21)Nc1ccc(Cl)cc1F	none (no result: MEKK3 PB1 HTS, MEKK2wt PB1 HTS, MEKK2mut PB1 HTS)
NC(=S)N=Nc1ccc(O)cc1	none (no result: PREPL inh, UBC13 inh, MEKK3 PB1 HTS, MEKK2wt PB1 HTS, MEKK2mut PB1 HTS)
COc1ccc(-c2oc3ncnc(NCCCN4CCOCC4)c3c2-c2ccc(OC)cc2)cc1	MEKK2wt PB1 HTS 138 | MEKK2wt confirm inactive | MEKK2mut confirm inactive | MEKK3 confirm inactive
O=C(Nc1ccc(Cc2ccc(NC(=O)C3CC3)c(O)c2)cc1O)C1CC1	MEKK3 PB1 HTS 127 | MEKK2wt confirm inactive | MEKK2mut confirm inactive | MEKK3 confirm inactive
Cc1ccc(S(=O)(=O)N(CC(=O)N=Nc2c(O)[nH]c3ccccc23)c2cccc(C)c2)cc1	MEKK3 PB1 HTS 150 | MEKK2wt confirm inactive | MEKK2mut confirm inactive | MEKK3 confirm inactive
Cc1ccc(C(=O)N(CC(=O)NC2CCCC2)c2ccccc2Cl)s1	none
O=C1NC2(CCCC2)N=C1c1ccc(F)cc1	MEKK3 PB1 HTS 122 | MEKK2wt confirm inactive | MEKK2mut confirm inactive | MEKK3 confirm inactive
CCn1c(/C=C/c2c[nH]c3ccccc23)nc2ccccc2c1=O	none
CCCCOc1cccc(-c2cc(C(=O)NNC(=S)NCC)c3ccccc3n2)c1	none
O=C(O)CCC(=O)c1ccc(-c2ccccc2)cc1	MEKK3 PB1 HTS 67[inhibitor], MEKK2wt PB1 HTS 32[inhibitor] | MEKK2wt confirm inactive | MEKK2mut confirm inactive | MEKK3 confirm inactive
COc1ccc(Nc2ccc(C(N)=O)cc2[N+](=O)[O-])cc1	MEKK3 PB1 HTS 57[inhibitor] | MEKK2wt confirm inactive | MEKK2mut confirm inactive | MEKK3 confirm inactive
Cc1cccc(-n2nc3c(c2NC(=O)c2ccc4c(c2)OCO4)CS(=O)(=O)C3)c1C	none
COc1ccc(-c2oc3ncnc(NCCN4CCOCC4)c3c2-c2ccc(OC)cc2)cc1	none
CN(C)CCP(=O)(c1ccccc1)c1ccccc1	none
CC(NC(=O)C(=O)N/N=C/c1ccccc1)c1ccccc1 (stereo unspecified)	MEKK2wt PB1 HTS 707, MEKK2mut PB1 HTS 564 | MEKK2wt confirm inactive | MEKK2mut confirm inactive | MEKK3 confirm inactive
O=C(Nc1ccnn1C1CCN(Cc2ccc(O)c(Cl)c2)CC1)C1CCCC1	none
Cc1cc(-c2nn(-c3ccccc3F)cc2CN2CCN(c3ccncc3)CC2)c(C)s1	MEKK2wt PB1 HTS 172 | MEKK2wt confirm inactive | MEKK2mut confirm inactive | MEKK3 confirm inactive
C[C@H]1CN([C@@H](C)CO)C(=O)c2cc(NC(=O)Cc3ccccc3)ccc2O[C@H]1CN(C)Cc1ccccc1	none (no result: MEKK3 PB1 HTS, MEKK2wt PB1 HTS, MEKK2mut PB1 HTS)
CC(=O)NS(=O)(=O)c1ccc(NC(=S)NC(=O)COc2ccccc2C)cc1	MEKK3 PB1 HTS 139 | MEKK2wt confirm inactive | MEKK2mut confirm inactive | MEKK3 confirm inactive
O=C(CN1CCOCC1)Nc1cccc(C(=O)Nc2cccc(C(F)(F)F)c2)c1	none
O=c1c(Cl)c(Cl)cnn1-c1ccccc1	MEKK3 PB1 HTS 133 (no result: PREPL inh, UBC13 inh) | MEKK2wt confirm inactive | MEKK2mut confirm inactive | MEKK3 confirm inactive
CC1=NN2C(=N)/C(=C\c3cc(C)n(-c4cccc(C)c4)c3C)C(=O)N=C2S1	none
Cc1cccc2sc(N(CCCN(C)C)C(=O)c3sc4ccccc4c3Cl)nc12	MEKK2wt PB1 HTS 197, MEKK2mut PB1 HTS 53 | MEKK2wt confirm inactive | MEKK2mut confirm inactive | MEKK3 confirm inactive
O=C(c1ccco1)n1nc(NCc2ccccc2)nc1NCc1ccccc1	none
COc1cc(OC)c2c(-c3ccccc3)cc(=O)oc2c1C(CCN1CCOCC1)c1ccc2c(c1)OCO2 (stereo unspecified)	none (no result: PREPL inh, UBC13 inh, MEKK3 PB1 HTS, MEKK2wt PB1 HTS, MEKK2mut PB1 HTS)
CCOC(=O)C1=C(C)Nc2sc(C(=O)c3ccc(C)cc3)c(N)c2C1c1ccc(C(=O)OC)cc1 (stereo unspecified)	MEKK3 PB1 HTS 149 | MEKK2wt confirm inactive | MEKK2mut confirm inactive | MEKK3 confirm inactive
COC(=O)CCC(=O)c1ccn(S(=O)(=O)c2ccccc2)c1	none
Cc1ccnc(NC(=O)c2cc(S(=O)(=O)N3CCCCC3)ccc2Cl)c1	MEKK3 PB1 HTS 134 | MEKK2wt confirm inactive | MEKK2mut confirm inactive | MEKK3 confirm inactive
CN1C(=O)CSC1=NC12CC3CC(CC(C3)C1)C2	MEKK3 PB1 HTS 20[inhibitor], MEKK2wt PB1 HTS 30[inhibitor] | MEKK2wt confirm inactive | MEKK2mut confirm inactive | MEKK3 confirm inactive
O=C(Cc1cccs1)Nc1nc2c(s1)CCCC2	MEKK3 PB1 HTS 51[inhibitor] | MEKK2wt confirm inactive | MEKK2mut confirm inactive | MEKK3 confirm inactive
Cc1ccc(Cl)c(OCC(=O)Nc2ccc(S(=O)(=O)NC3=NCCCCC3)cc2)c1	none (no result: MEKK3 PB1 HTS, MEKK2wt PB1 HTS, MEKK2mut PB1 HTS)
O=S(=O)(NC(=S)NC1CCCCC1)c1ccccc1	MEKK3 PB1 HTS 4.0[inhibitor], MEKK2wt PB1 HTS 6.0[inhibitor] | MEKK2wt confirm inactive | MEKK2mut confirm inactive | MEKK3 confirm inactive
CC1CCCC/C1=N\NC(=S)Nc1cccnc1 (stereo unspecified)	MEKK3 PB1 HTS 4.0[inhibitor], MEKK2wt PB1 HTS 6.0[inhibitor] | MEKK2wt confirm inactive | MEKK2mut confirm inactive | MEKK3 confirm inactive
COc1ccc(-c2cc(C#N)nc(N3CCN(C)CC3)n2)cc1	none
O=C(COC(=O)C1=COCCO1)NC1CCCCC1	none (no result: MEKK3 PB1 HTS, MEKK2wt PB1 HTS, MEKK2mut PB1 HTS)
Cc1nc(SCC(=O)NCC(F)(F)F)c2c(-c3cccs3)csc2n1	MEKK3 PB1 HTS 128 | MEKK2wt confirm inactive | MEKK2mut confirm inactive | MEKK3 confirm inactive
O=C(O)CCC(=O)Nc1ccc(Cc2ccc(NC(=O)CCC(=O)O)c(O)c2)cc1O	none
CCOC(=O)c1cc(-c2ccccc2)sc1NC(=O)CCN1C(=O)c2ccccc2C1=O	MEKK2wt PB1 HTS 32[inhibitor] | MEKK2wt confirm inactive | MEKK2mut confirm inactive | MEKK3 confirm inactive
Cc1cc(C)c2cc3c(ccn3C3OC[C@H](O)[C@H](O)[C@H]3O)cc2n1 (stereo partly specified)	MEKK2wt PB1 HTS 6.0[inhibitor] | MEKK2wt confirm inactive | MEKK2mut confirm inactive | MEKK3 confirm inactive
